The text below walks through data of PubChem BioAssay (Tox21).

Structures are written as SMILES. Values without a mark were called inactive. The source made the active and inactive calls. Unless noted, calls follow the shape of the full dose curve.
% is scaled to controls: 0 for no effect and ±100 for the full control effect.

Sequence of KiSS-1 receptor (Homo sapiens) (Q969F8 whole entry, looked up): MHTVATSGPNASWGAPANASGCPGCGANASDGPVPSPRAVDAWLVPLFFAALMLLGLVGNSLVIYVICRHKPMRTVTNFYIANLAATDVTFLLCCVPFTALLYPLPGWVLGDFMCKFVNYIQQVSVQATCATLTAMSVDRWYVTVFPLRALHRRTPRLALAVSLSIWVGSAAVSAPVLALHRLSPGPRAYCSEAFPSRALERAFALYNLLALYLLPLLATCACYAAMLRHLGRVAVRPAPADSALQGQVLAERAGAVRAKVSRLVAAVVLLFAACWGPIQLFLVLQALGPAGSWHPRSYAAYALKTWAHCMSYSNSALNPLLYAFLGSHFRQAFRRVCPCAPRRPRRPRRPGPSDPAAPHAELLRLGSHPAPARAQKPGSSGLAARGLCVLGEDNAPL

The first test has as its target KiSS-1 receptor (Homo sapiens) (UniProt Q969F8). The experiment in a line: Human kisspeptin (KISS1R) small molecule agonists, calcium flux assay in KISS1R-HEK293 cells (AID 1920064; active = well fitted activation curve with a large enough effect in the repeat runs). As to conditions: KISS1R-HEK293, calcium flux fluorescence, agonist; series mostly up to 76.8 µM; activation: at the top concentration. Put shortly: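 Concentration-response testing used 15 concentrations in triplicate on human KISS1R-expressing HEK293 cells. Calcium-dependent fluorescence (Ex/Em 480/540) was followed kinetically for 3 min after compound transfer.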
Background: A change in cytosolic calcium serves as a functional read-out for many receptors and channels.
As to `BrCCc1ccccc1`, the “activation” value was 3.69%.
Consider `COCC(=O)N(c1c(C)cccc1C)[C@H](C)C(=O)OC`, for which the “activation” value was 2.49%.
In the case of `CN(C)C(=O)C(c1ccccc1)c1ccccc1`, the Potency entry was “inactive”.
As to `CN(CCCC(=O)c1cccnc1)N=O`, the “activation” value was -0.334%.
With `COC(=O)[C@@H](N)CCCN/C(N)=N/[N+](=O)[O-]`, the “activation” value was 0.628% [at 35.3 µM].
In the case of `CC[N+](=O)[O-]`, the Potency entry is “inactive”.
In the case of `CCCCCCC1CCOC1=O` (configuration not stated), the “activation” value was -4.56%.
As for `O=[N+]([O-])c1ccccc1O`, the Potency result was “inactive”.

Tested on in a further test: not listed separately
The experiment in a line: G protein-coupled receptor (GPCR) small molecule agonists, calcium flux assay: HEK293 wild type cell line counter screen (AID 1920065). As to conditions: HEK293 WT calcium flux, fluorescence, agonist mode; series mostly up to 57.6 µM; activation: at the top concentration. Summed up: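 Fluorescence intensity signals activation. After overnight (18 h) culture and a 1 h calcium dye load at 37 C, compounds are added by pin tool and the plate read at 480/540 nm for 3 min in 1 s steps.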
Turning to `ClC(Cl)=C(c1ccc(Cl)cc1)c1ccc(Cl)cc1`, the Potency entry is “inactive”.
Regarding `ClCCN1CCOCC1`, the “activation” value was -1.25%.
For `C1CCC2CCCCC2C1` (configuration not stated), the “activation” value is 0.0967%.
With `CC12CC1(C)C(=O)N(c1cc(Cl)cc(Cl)c1)C2=O` (configuration not stated), the Potency result was “inactive”.
The same measure, in the same setting: the value for `ClCc1cccnc1` was “inactive”; that for `CNC(=O)O/N=C/C(C)(C)S(C)=O` (configuration not stated) was “inactive”; that for `CN(C)C(=O)Nc1ccc(Cl)cc1` was “inactive”.
Turning to `Cc1ccccc1CCl`, the “activation” value is 0.311%.
Turning to `CCOP(=S)(OCC)SCSc1cc(Cl)ccc1Cl`, the “activation” value was -0.114%.
Still for that read-out and setting: the value for `Nc1c(Br)cc([N+](=O)[O-])cc1[N+](=O)[O-]` was -0.204%; that for `COC[C@@H](NC(C)=O)C(=O)NCc1ccccc1` was 0.116% [at 26.5 µM]; that for `COc1cc(OC)nc(NC(=O)NS(=O)(=O)c2ncccc2C(=O)N(C)C)n1` was -0.293%.
Take `OCC(Br)CBr` (configuration not stated): the “activation” value is 0.0719%.
As for `c1ccc(C2CO2)cc1` (configuration not stated), the Potency entry was “inactive”.
On to `CCN(C)N=O`, for which the “activation” value was 0.994%.
On to `C=CC(=O)OCCO`, for which the Potency entry was “inactive”.
On to `CCOP(OCC)OCC`, for which the Potency result is “inactive”.
Still for that read-out and setting: the value for `CC(=O)C1CCOC1=O` (configuration not stated) was “inactive”.
For the compound `C#CCOC(=O)/C=C(C)/C=C/CC(C)CCCC(C)C` (configuration not stated), the “activation” value is 0.558%.
On to `CCN(CC)C1CCCCC1`, for which the “activation” value was 0.579%.
Take `CCCCC(CC)COC(=O)c1ccc(C(=O)OCC(CC)CCCC)c(C(=O)OCC(CC)CCCC)c1` (configuration not stated): the Potency result was “inactive”.
Still for that read-out and setting: the entry for `O=C(CCl)CCl` is “inactive”.
`CCCCN=C=O`: the “activation” value is -0.0757%.
For the compound `COc1nc(NC(C)C)nc(NC(C)C)n1`, the Potency result is “inactive”.
For the compound `CCOc1cc(C=O)ccc1O`, the Potency result is “inactive”.
Regarding `Cl/C=C\CCl`, the “activation” value is 0.557%.
Still for that read-out and setting: the figure for `C=CC(=O)NC(C)(C)CC(C)=O` is -0.24%; for `Cc1ccc(N)cc1C` it is 0.611%.
Regarding `CC(C)(Cl)Cl`, the Potency entry was “inactive”.
As to `CCOS(C)(=O)=O`, the “activation” value is 0.152%.
Take `O=C([O-])c1ccccn1.O=C([O-])c1ccccn1.O=C([O-])c1ccccn1.[Cr+3]`: the “activation” value is 0.114%.
Still for that read-out and setting: the figure for `BrCCc1ccccc1` is 0.302%; for `COCC(=O)N(c1c(C)cccc1C)[C@H](C)C(=O)OC` it is 0.197%.
For `CN(C)C(=O)C(c1ccccc1)c1ccccc1`, the Potency entry was “inactive”.
As to `CN(CCCC(=O)c1cccnc1)N=O`, the “activation” value is -0.0751%.
The same measure, in the same setting: the figure for `COC(=O)[C@@H](N)CCCN/C(N)=N/[N+](=O)[O-]` is 0.334% [at 26.5 µM].
For the compound `CC[N+](=O)[O-]`, the Potency result is “inactive”.
As to `CCCCCCC1CCOC1=O` (configuration not stated), the “activation” value was -0.797%.
Turning to `O=[N+]([O-])c1ccccc1O`, the Potency result was “inactive”.
